# Test results published in PubChem BioAssay (NCI).
# This is part of a sample that, as a whole, favours compounds with a hit. Of some 83,000 tested, about 20% had one in any assay.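 Compound tested at a single concentration for 48 hours in 96-well plates; a percent growth value below 10 was scored as active.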 Activity calls are given as the source filed them.
# System: TK-10 renal
# Test: NCI-60 one-dose screen, 48 h (100 = growth as untreated, 0 = no growth, -100 = all killed)
# Conditions: 10 µM unless noted
# Protocol: Growth inhibition of the TK-10 human tumor cell line is measured as a screen for anti-cancer activity. Cells are grown in 96 well plates and exposed to the test compound for 48 hours. Compounds are tested at a single concentration, which is 10^-5 M for most compounds. The reported endpoint is percent growth (GI% or GIPRCNT), where numbers from 0 - 100% represent growth inhibition, and numbers from -100% - 0 represent cell death. For example, a value of 40 represents 60% growth inhibition. A value of 0 means no net growth occurred over the course of the experiment. A value of -40 indicates 40% of cells at the beginning of the experiment died by the end of the experiment. A value of -100 means all cells are dead at the end of the experiment.
# NCI-60 Human Tumor Cell Lines Screen was performed using the standard one-dose NCI protocol, which is described in more detail at https://dtp.cancer.gov/discovery_development/nci-60/default.htm.
# Compounds with GIPRCNT values below 10 were considered active. Activity score was based on GIPRCNT using the following formula: […]
# Score is 0 for GIPRCNT values of 100 or above, 50 for GIPRCNT values of 0, and 100 for GIPRCNT values of -100.
row,Structure (SMILES),growth
1,O=C(Nc1ccc(Nc2ccncc2)cc1)c1ccc(Nc2ccnc3ccc([N+](=O)[O-])cc23)cc1[N+](=O)[O-],102% (inactive)
2,CCN(CC)CCNc1ccc(Cl)cc1Cl,103% (inactive)
3,OC(Cc1cccnc1)c1ccccc1 (stereo not given),109% (inactive)
4,NC(N)=NC(N)=NCCCc1ccccc1,63.3% [100 µM] (inactive)
5,CC(=O)Nc1ccc2c(c1)Cc1c(F)c(F)c(F)c(F)c1-2,84.7% (inactive)
6,O=C(Nc1ccncc1)C(=O)c1cn(S(=O)(=O)c2cccc(F)c2)c2ccccc12,84.1% (inactive)
7,CCC(O)C(C)(C)C (stereo not given),98.8% (inactive)
8,CC(=O)Oc1c(C)c(OC(C)=O)c2c(c1C(C)=O)OC1CC(=O)C(C(C)=O)=C(O)C21C (stereo not given),109% (inactive)
9,COc1cc(/C=C/C(=O)N2CCN(C(=O)/C=C/c3ccccc3)CC2)cc(OC)c1OC,108% (inactive)
10,O=c1[nH]c(Cl)nc2c1cnn2-c1ccccc1,102% (inactive)
11,OC(c1cc(C(F)(F)F)nc2c(C(F)(F)F)cccc12)C1CCCCN1 (stereo not given),11.9% (inactive)
12,CCCCCCCC/C=C/CCCCCCCC1=NC(C)(C)CN1CC(C)O (stereo not given),82.8% (inactive)
13,CCC(C)CC(C)C(=O)c1c(O)ccn(O)c1=O (stereo not given),83.7% (inactive)
14,NC(=O)c1ncn([C@@H]2O[C@H](CO)[C@@H](O)[C@H]2O)n1,95.5% (inactive)
15,O=C(Oc1ccc[nH]c1=O)c1cccc(Cl)c1,107% (inactive)
16,CCCCCCCCCCCCNc1ncnc2[nH]ncc12,88.2% (inactive)
17,Cc1cc2c(cc1[N+](=O)[O-])NC(CNC(C)C)CC2 (stereo not given),97.1% (inactive)
18,CCn1c2ccccc2c2ccc(C(C)=O)cc21,105% (inactive)
19,Cc1nnc(Nc2ccc(NC(=O)Nc3ccc(Cl)cc3)cc2)c2ccccc12,51.7% (inactive)
20,COC(=O)c1ccc2c(c1)nc(-c1ccc(O)c(OC)c1)n2-c1cc(C(C)(C)C)[nH]n1,116% (inactive)

row,Structure (SMILES),growth
1,CN(C)CCCN1c2nc3ccccc3cc2Sc2cc3ccccc3nc21,-78.2% (active)
2,CO[C@H]1CC(O[C@@H]2/C(C)=C/C[C@@H]3C[C@@H](C[C@]4(CC[C@H](C)[C@@H](C5CCCCC5)O4)O3)OC(=O)[C@@H]3C=C(C)/C(=N/O)[C@H]4OC/C(=C\C=C\[C@@H]2C)[C@]43O)O[C@@H](C)C1O (stereo not given in full),-90.4% (active)
3,C[C@]12CC[C@@H]3c4ccc(O)c([N+](=O)[O-])c4CC[C@H]3[C@@H]1CC[C@@H]2NS(=O)(=O)c1ccc(C(F)(F)F)cc1,46.5% (inactive)
4,O=c1c(O)cccn1CCCNCCCN(CCCn1cccc(O)c1=O)CCCn1cccc(O)c1=O,108% (inactive)
5,COc1ccc(C(=O)/C=C/c2c(Cl)nc3c(c(C)nn3-c3ccccc3)c2-c2ccc(Br)cc2)cc1,106% (inactive)
6,COc1cc(Oc2cc(-c3cccnc3)ccc2NC(=O)Nc2ccc(F)cc2F)cc(OC)c1OC,116% (inactive)
7,Cc1c(C(N)=O)sc2nc(SCC(=O)Nc3ccc(Cl)cc3)n(-c3ccccc3)c(=O)c12,52.8% (inactive)
8,CC/C=C\C=C/C(=O)N/C=C/CC1Cc2cccc(O)c2C(=O)O1 (stereo not given),109% (inactive)
9,COc1ccc(C(=O)COc2cccc(/C=C3\Oc4ccc5ccccc5c4C3=O)c2)cc1,90.1% (inactive)
10,Cc1ccc([N+](=O)[O-])cc1NC(=O)Nc1cccc(F)c1,69.1% (inactive)
11,NS(=O)(=O)c1ccc(NC2=C(Cl)C(=O)c3ccccc3C2=O)cc1,164% (inactive)
12,O=C(Cn1ccnc1)NC(c1ccccc1)c1ccccc1,97.5% (inactive)
13,O=C1/C(=C/c2ccc([N+](=O)[O-])s2)Oc2ccc(Br)cc21,-25.3% (active)
14,O=C(Nc1ccc(C2=NCCCN2)cc1)Nc1ccc(C2=NCCCN2)cc1,109% (inactive)
15,CSc1ccc2c(c1)N(CCC1CCCCN1C)c1ccccc1S2 (stereo not given),66.4% (inactive)
16,O=C(Nc1ccc(Cl)cc1)c1cc2c(cc1O)[nH]c1ccccc12,4.83% (active)
17,CCC(c1ccccc1)c1noc(CCN(CC)CC)n1 (stereo not given),96.7% (inactive)
18,CCOc1cccc(C2CC(=O)Nc3cc4c(cc32)OCO4)c1 (stereo not given),86.2% (inactive)
19,OCc1nnn(-c2ccccc2)c1CO,121% (inactive)
20,COc1ccc(-c2csc(NC(=O)c3cc(OC)c(OC)c(OC)c3)n2)cc1,117% (inactive)
